Records with an inconclusive call do not appear. Calls of active or inactive are those of the source. Unless noted, calls follow the shape of the dose curve; as a rule, active = well fitted curve in the direction sought with a large enough effect in the repeat runs; inconclusive = weak or mixed curves; inactive = no such curve, though single readings can be large; an effect the other way counts as inactive or inconclusive.
Key:
[1] = qHTS assay to identify small molecule antagonists of the estrogen related receptor (ERR) signaling pathway from Tox21 library - cell viability counter screen (AID 1224834); also: nearly all actives have a fitted effect of over 30% in size
In short: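 ERR reporter cells were plated 6 h before compound addition, then exposed to test compounds in DMSO for 17.5 h at 37 C. Viability was read as CellTiter-Fluor fluorescence after a 30-minute incubation at 37 C.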

[2] = biological target: Luciferin 4-monooxygenase (Photinus pyralis) (UniProt P08659); experiment: qHTS assay to identify small molecule inhibitors of firefly luciferase (AID 1224835); also: series mostly up to about 120 µM; nearly all actives have a fitted effect of over 25% in size
Chain of Luciferin 4-monooxygenase (Photinus pyralis) (P08659 whole entry, looked up): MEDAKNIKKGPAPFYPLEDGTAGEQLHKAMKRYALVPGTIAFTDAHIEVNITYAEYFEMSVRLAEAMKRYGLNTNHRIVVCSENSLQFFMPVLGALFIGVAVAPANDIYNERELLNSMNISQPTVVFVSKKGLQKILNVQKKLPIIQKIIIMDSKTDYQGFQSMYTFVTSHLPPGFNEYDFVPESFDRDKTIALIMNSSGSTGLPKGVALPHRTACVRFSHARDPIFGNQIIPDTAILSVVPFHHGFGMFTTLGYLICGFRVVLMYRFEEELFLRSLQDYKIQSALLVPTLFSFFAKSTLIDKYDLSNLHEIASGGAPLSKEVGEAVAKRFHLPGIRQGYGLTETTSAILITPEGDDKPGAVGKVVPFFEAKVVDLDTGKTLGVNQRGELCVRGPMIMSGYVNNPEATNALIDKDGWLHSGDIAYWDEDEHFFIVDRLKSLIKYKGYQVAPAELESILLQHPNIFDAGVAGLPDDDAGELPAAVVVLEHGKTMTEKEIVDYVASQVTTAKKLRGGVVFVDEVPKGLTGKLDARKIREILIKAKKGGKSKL
In short: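 Quantitative HTS format; KM concentrations of both substrates. Purified P. pyralis FLuc activity quantified from luminescence images.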

[3] = qHTS assay to identify small molecule agonists of the constitutive androstane receptor (CAR) signaling pathway - cell viability counter screen (AID 1224836); also: series mostly up to about 92 µM; nearly all actives have a fitted effect of over 45% in size
In short: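 Counter screen multiplexed with the CAR reporter readout: HepG2 cells co-transfected with hCAR and the CYP2B6-2.2kb construct receive a 15-concentration compound series and 0.75 uM PK11195 (final), then CellTiter-Fluor fluorescence is read after 23 h.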

[4] = qHTS assay to identify small molecule antagonists of the constitutive androstane receptor (CAR) signaling pathway - cell viability counter screen (AID 1224837); also: series mostly up to about 92 µM; nearly all actives have a fitted effect of over 45% in size
In short: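 HepG2 cells stably expressing hCAR and a CYP2B6-2.2kb reporter were plated and pre-incubated 4 hr at 37 C/5% CO2, then given compounds at 15 concentrations plus 50 nM CITCO (final). After 23 hr, viability was read by CellTiter-Fluor fluorescence.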

[5] = biological target: Nuclear receptor subfamily 1 group I member 3 (Homo sapiens) (UniProt Q14994); experiment: qHTS assay to identify small molecule antagonists of the constitutive androstane receptor (CAR) signaling pathway (AID 1224838); also: nearly all actives have a fitted effect of over 40% in size
Chain of Nuclear receptor subfamily 1 group I member 3 (Homo sapiens) (Q14994 whole entry, looked up): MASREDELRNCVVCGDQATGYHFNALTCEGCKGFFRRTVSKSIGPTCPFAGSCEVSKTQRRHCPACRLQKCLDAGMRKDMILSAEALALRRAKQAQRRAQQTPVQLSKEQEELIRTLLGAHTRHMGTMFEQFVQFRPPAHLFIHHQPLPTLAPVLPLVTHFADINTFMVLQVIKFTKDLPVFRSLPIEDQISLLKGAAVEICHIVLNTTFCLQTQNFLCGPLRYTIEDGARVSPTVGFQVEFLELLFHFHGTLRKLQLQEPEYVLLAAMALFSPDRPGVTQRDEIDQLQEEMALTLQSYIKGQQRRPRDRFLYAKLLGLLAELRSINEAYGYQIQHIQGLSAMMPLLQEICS
In short: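 HepG2 cells stably co-transfected with hCAR and a CYP2B6-2.2kb luciferase reporter were seeded 4 h before compound addition at 15 concentrations. Cells were stimulated with 50 nM CITCO (final) for 24 h at 37 C; luciferase luminescence was then read.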

[6] = biological target: Nuclear receptor subfamily 1 group I member 3 (Homo sapiens) (UniProt Q14994); experiment: qHTS assay to identify small molecule agonists of the constitutive androstane receptor (CAR) signaling pathway (AID 1224839); also: series mostly up to about 92 µM; nearly all actives have a fitted effect of over 15% in size
In short: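 A 15-concentration quantitative screen uses HepG2 cells co-transfected stably with human CAR and CYP2B6-2.2kb reporter. Treatment lasts 24 h with 0.75 uM PK11195 final present; ONE-Glo luminescence is the signal.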

[7] = qHTS assay to identify small molecule antagonists of the estrogen related receptor signaling pathway with the pleiotropic PPARgamma coactivator (PGC) from Tox21 10K library - cell viability counter screen (AID 1224840; active = well fitted cell-killing curve with a large enough effect in the repeat runs, not every such curve was filed as active; also: nearly all actives have a fitted effect of over 40% in size)
In short: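 PGC/ERR cells were seeded at 2,000 cells/well and left 6 hours at 37 C/5% CO2 before pin-tool addition of compounds in DMSO. After 17.5 hours at 37 C, CellTiter-Fluor was added and fluorescence read 30 minutes later.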

[8] = biological target: Thyrotropin receptor (Homo sapiens) (UniProt P16473); experiment: qHTS assay to identify small molecule agonists of the thyroid stimulating hormone receptor (TSHR) signaling pathway (AID 1224843; calls by dose curve; also: nearly all actives have a fitted effect of over 45% in size)
Chain of Thyrotropin receptor (Homo sapiens) (P16473 whole entry, looked up): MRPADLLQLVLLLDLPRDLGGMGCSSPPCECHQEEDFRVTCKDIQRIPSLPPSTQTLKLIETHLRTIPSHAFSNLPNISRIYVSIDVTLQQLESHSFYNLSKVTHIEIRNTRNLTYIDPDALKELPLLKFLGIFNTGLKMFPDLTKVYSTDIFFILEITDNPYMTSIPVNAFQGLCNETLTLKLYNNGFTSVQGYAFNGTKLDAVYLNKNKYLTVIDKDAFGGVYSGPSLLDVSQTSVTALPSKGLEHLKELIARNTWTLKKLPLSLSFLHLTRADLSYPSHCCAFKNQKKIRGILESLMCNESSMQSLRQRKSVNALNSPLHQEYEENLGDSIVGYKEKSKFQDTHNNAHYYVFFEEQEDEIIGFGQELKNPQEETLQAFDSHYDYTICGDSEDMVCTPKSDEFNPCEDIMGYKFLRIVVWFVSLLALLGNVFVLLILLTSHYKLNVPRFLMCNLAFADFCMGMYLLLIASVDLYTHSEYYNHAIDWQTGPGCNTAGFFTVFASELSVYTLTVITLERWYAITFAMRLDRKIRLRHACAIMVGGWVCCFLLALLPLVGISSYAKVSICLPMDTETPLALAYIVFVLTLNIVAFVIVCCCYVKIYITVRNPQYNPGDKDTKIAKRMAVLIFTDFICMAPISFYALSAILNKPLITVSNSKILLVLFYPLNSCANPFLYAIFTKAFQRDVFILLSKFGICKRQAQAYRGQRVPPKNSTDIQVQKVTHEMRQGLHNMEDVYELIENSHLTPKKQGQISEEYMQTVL
In short: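 TSHR-expressing HEK293 cells (800 per well) were exposed to compounds for 30 min at room temperature. cAMP was then detected by HTRF competition with cAMP-d2 and anti-cAMP cryptate, read after 1 h at room temperature. Fifteen concentrations, triplicate.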

[9] = qHTS assay to identify small molecule agonists of the hypoxia (HIF-1) signaling pathway - cell viability counter screen (AID 1224844; calls by dose curve; also: nearly all actives have a fitted effect of over 50% in size)
In short: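 HRE-bla ME-180 cells in medium with 0.5% dialyzed FBS were preincubated 5 hrs at 37C, exposed to compounds for 17 hrs, then viability was read as CellTiter-Glo luminescence after 30 min at room temperature, in the reporter wells.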

[10] = qHTS assay to identify small molecule agonists of H2AX (AID 1224845; active = well fitted activation curve with a large enough effect in the signal ratio in the repeat runs, not every such curve was filed as active; the % refers to the signal ratio)
In short: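 Wild-type CHO-K1 cells plated overnight, then exposed 3 hr at 37C to compounds at 15 concentrations (0.76% DMSO). Lysed, then HTRF anti-pH2AX(S139)-cryptate/anti-H2AX-d2 detection after 24 hr at room temperature; emissions 665 and 620 nm.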

[11] = qHTS assay to identify small molecule agonists of the hypoxia (HIF-1) signaling pathway (AID 1224846; active = well fitted activation curve with a large enough effect in the signal ratio in the repeat runs, not every such curve was filed as active; the % refers to the signal ratio)
In short: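 HRE-bla ME-180 cells (beta-lactamase reporter under hypoxia response element) were plated at 2,000 cells/well in medium with 0.5% dialyzed FBS, rested 5 hrs, then given compounds in DMSO for 17 hrs at 37C, 5% CO2. Reporter induction was read with CCF4-AM FRET substrate.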

[12] = qHTS assay to identify small molecule agonists of H2AX - cell viability counter screen (AID 1224847; calls by dose curve; also: top concentration of the series differs between compounds; nearly all actives have a fitted effect of over 30% in size)
In short: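 We seed wild-type CHO-K1 cells overnight, treat them for 3 hr at 37C with compounds in 15-concentration series, and quantify remaining viability by CellTiter-Glo luminescence.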

[13] = qHTS RealTime-Glo MT Cell Viability Assay in HepG2 cells - 24 hour (AID 1224867); also: nearly all actives have a fitted effect of over 50% in size
In short: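 Real-time, nonlytic viability: 600 HepG2 cells/well mixed with NanoLuc enzyme plus prosubstrate; 5 h settle, compound (DMSO) added by pintool; luminescence monitored over 40 h at 37 C.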

[14] = qHTS RealTime-Glo MT Cell Viability Assay in HEK293 cells - 32 hour (AID 1224868); also: top concentration of the series differs between compounds; nearly all actives have a fitted effect of over 50% in size
In short: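 Cells + reagent dispensed (600 cells/well, HEK293) → 5 h at 37 C/5% CO2 → 23 nL compound in DMSO pinned → 40 h at 37 C → luminescence read at 0, 8, 16, 24, 32, 40 h.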

[15] = A CellTox Green Cytotoxicity Assay to monitor cytotoxicity in HEK293 cells - 0 hour (AID 1224869); also: nearly all actives have a fitted effect of over 50% in size
In short: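 HEK293 cells premixed with CellTox Green dye were seeded at 600 cells/well and left 5 h at 37 C/5% CO2 before pin transfer of 23 nL compound in DMSO. Fluorescence from dye bound to dead-cell DNA was read during 40 h treatment.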

[16] = qHTS RealTime-Glo MT Cell Viability Assay in HepG2 cells - 40 hour (AID 1224870); also: nearly all actives have a fitted effect of over 50% in size
In short: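 HepG2 cells mixed with RealTime-Glo MT reagents (NanoLuc plus cell-permeant prosubstrate) were seeded at 600 cells/well, incubated 5 h at 37 C/5% CO2, then pinned with compounds in DMSO; nonlytic luminescence tracked viability during 40 h treatment.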

Measured: Potency

CC(=O)Nc1ccc(OCC(O)CNC(C)C)cc1 (stereo not given)
inactive: all assays above

CCN(C=O)CC
not listed: [9]
inactive: all other assays above

CCC(C)(CCCC(C)C)OC(C)=O (stereo not given)
not listed: [8] | [10]
inactive: all other assays above

CC(C)C(=O)OC(=O)C(C)C
not listed: [9]
inactive: all other assays above

CC/C=C\CCOC(C)OCC (stereo not given)
inactive: all assays above

CC(C)(C)C(=O)c1ccccc1
not listed: [8]
inactive: all other assays above

O=C(O)Cc1csc(-c2ccc(Cl)cc2)n1
not listed: [8]
inactive: all other assays above

C=C(C)C(=O)OCCOCCOCCOCCOC(=O)C(=C)C
not listed: [10] | [14]
inactive: all other assays above

NC(CCC(=O)O)C(=O)O (stereo not given)
not listed: [10]
inactive: all other assays above

Source: PubChem BioAssay (Tox21)
